The nature of the first assay: basal RPMI8226 mitochondrial membrane potential changes, profiling panel, cell-based, JC-1 fluorescence, 24 h, 100 nL compound (AID 1169). The conditions noted are these: RPMI8226 myeloma, JC-1 mitochondrial potential fluorescence, higher = more signal.
In turn, `CC(C)N1C(=O)c2ccccc2[C@](C)(C(=O)NCCN2CCOCC2)[C@@H]1c1ccc(CO)cc1` returned a z-score of 1.
On to `CCCC=C(CCC)[C@@H](NC(=O)c1cccs1)c1ccc(C(F)(F)F)cc1`, for which the z-score is -0.393.
In the case of `C[N+](C)(C)CCCCNC(=O)[C@@H]1C[C@@H]2C(=O)N[C@@H](Cc3ccccc3)C(=O)N2[C@@H]1c1cccc(OCCO)c1`, the z-score is 0.219.
Take `Cc1ccc(S[C@]2(C(=O)NC3CC3)CC(=O)N(Cc3ccccc3)[C@@H]2c2ccc(CO)cc2I)cc1`: the z-score is -0.525.
On the same count and under the same terms, next, `CCOC(=O)C1=C[C@@H](C(C)(C)C)N(S(=O)(=O)c2ccc(C)cc2)[C@H]1c1ccc(F)cc1`: -1.03; `COc1ccc(C(O)C2C=CC3C(=O)N(Cc4ccccc4)C(=O)C3N2n2cnnc2)cc1OCc1ccccc1` (stereo not drawn): 0.593; `CC1CC/C=C\[C@H]2OC34C=CCN(C(C)(C)C)C(=O)[C@H]3N(CCO)C(=O)[C@@H]4C2C(=O)O1` (stereo partly drawn): -0.0147.

A short description of another assay: basal MM1S mitochondrial membrane potential changes, profiling panel, cell-based, JC-1 fluorescence, 24 h, 100 nL compound (AID 1170). The conditions noted are these: higher = more signal.
`CC(=O)NCCCC[C@@H]1NC(=O)[C@@H]2C[C@H](C(=O)NCCCCCNC(=O)CS)[C@H](c3cccc(OCCO)c3)N2C1=O` came in with a z-score of -0.892.
On the same count and under the same terms, next, `COc1ccccc1CN1C(=O)c2ccccc2[C@@]2(Cc3ccccc3N(CC(C)C)C2=O)[C@@H]1c1ccc(CO)cc1`: -0.0409.
Same read-out and setting: to `CC(CO)N1C(=O)[C@@H]2C3C(=O)OCCC/C=C\[C@H]3OC23C=CCN(C(C)(C)C)C(=O)[C@@H]13` (stereo partly drawn) belongs -1.26; to `CC1(C)[C@@H]2CC(C(O)C3C=CC4C(=O)N(Cc5ccccc5)C(=O)C4N3n3cnnc3)=C[C@H]1C2` (stereo partly drawn), -0.649.
Same read-out and setting: next, `O=C1C[C@@](C(=O)NC2CC2)(c2ccc([N+](=O)[O-])cc2)[C@@H](c2ccc(CO)cc2I)N1C1CCCCC1`: -0.993; `NC(=O)NCC#Cc1ccc2c(c1)[C@]1(C(=O)N2)[C@H](C(=O)Nc2nc3ccccc3s2)[C@H]2C(=O)O[C@H](c3ccccc3)[C@H](c3ccccc3)N2[C@@H]1c1ccccc1OCCO`: -0.815.
`O=C1c2ccccc2[C@](Cc2ccccc2I)(C(=O)NCC(F)(F)F)[C@H](c2ccc(CO)cc2)N1Cc1ccccc1Cl` yielded a z-score of -1.34.
On the same count and under the same terms, to `CCC[C@@H]1C[C@@]1(CCC)[C@@H](NS(=O)(=O)c1cccc2cccnc12)c1ccc(Cl)cc1` belongs -0.855.
Same read-out and setting: to `CCCC[C@@H]1C[C@H]1[C@@H](NC(=O)c1ccco1)c1ccc(-c2ccccc2)cc1` belongs 0.0163.
Same read-out and setting: next, `Cc1ccc(S[C@]2(C(=O)NCCCN(C)C)CC(=O)N(Cc3cc(C(F)(F)F)cc(C(F)(F)F)c3)[C@@H]2c2ccc(CO)cc2)cc1`: 0.339.
For the compound `C=C[C@@H](COC(=O)OC(C)(C)C)N(Cc1ccc(OC)cc1)S(=O)(=O)c1ccc(Br)cc1`, the z-score came to 0.101.
Same read-out and setting: to `COCCOC(=O)N1C(=O)[C@@]2(c3cc(C#CCC(C(=O)OC)C(=O)OC)ccc31)[C@H](C(=O)N1CCN(c3ncccn3)CC1)[C@H]1C(=O)O[C@H](c3ccccc3)[C@H](c3ccccc3)N1[C@@H]2c1ccccc1OCCO` belongs -1.2.
`CN1C(=O)C2C=CC(C(O)c3ccccc3)N(N(c3ccccc3)c3ccccc3)C2C1=O` (stereo not drawn) showed a z-score of 0.102.
Still for that read-out and setting: to `COc1ccc([Si](C)(C)[C@H]2[C@H](CC(=O)N3Cc4ccccc4C[C@H]3CO)O[C@@]3(C(=O)N(Cc4cccc(N5CCC5=O)c4)c4ccccc43)[C@@H]2C)cc1` belongs -1.23; to `C=CCC(OC(C)=O)[C@@H]1[C@@H](N(Cc2ccc(-c3cccc(C(F)(F)F)c3)o2)C(=O)c2ccc(C)cc2)c2cc(OCCCO)ccc2N1C(=O)Cc1ccc2ccccc2c1` (stereo partly drawn), -0.554.
Still for that read-out and setting: next, `Oc1ccc2cc[n+](Cc3sc4ccccc4c3Cl)cc2c1`: 1.78.
`COC(=O)C(CC#Cc1ccc2c(c1)[C@]1(C(=O)N2)[C@H](c2ccc(OCCO)cc2)N2[C@H](c3ccccc3)[C@H](c3ccccc3)OC(=O)[C@H]2[C@@H]1C(=O)N1CCc2cc(OC)c(OC)cc2C1)C(=O)OC` registered a z-score of -1.11.
The same measure, in the same setting: next, `COc1ccc(CCNC(=O)[C@@]2(Sc3ccc(C)cc3)CC(=O)N(C(C)C)[C@@H]2c2ccc(CO)cc2I)cc1`: -0.942.
Same read-out and setting: next, `CN(C)CCCC[C@@H]1NC(=O)[C@@H]2C[C@H](C(=O)NCCCCCCN)[C@H](c3cccc(OCCO)c3)N2C1=O`: 0.454.
Still for that read-out and setting: to `C=CCN1C(=O)[C@]2(O[C@H](CCn3cc([C@H](O)c4ccccc4)nn3)[C@@H]([Si](C)(C)c3ccc(OC)cc3)[C@@H]2C)c2ccccc21` belongs -2.26; to `COC(=O)C(CC#Cc1ccc2c(c1)[C@]1(C(=O)N2)[C@H](C(=O)Nc2nc3ccccc3s2)[C@H]2C(=O)O[C@H](c3ccccc3)[C@H](c3ccccc3)N2[C@@H]1c1ccc(O)cc1)C(=O)OC`, -0.561.

Source of the values: PubChem BioAssay.
Also: test concentration not given here.
